The target of one experiment is MYST1. Put plainly: pooled miR-30 sensor sort-seq; sequence = guide strand. The settings on record: shRNA.
On to TACAGCATCCTTCACTGTCTTG, for which the sensor-assay potency score (higher = more potent) was -0.889.
The same measure, in the same setting: as for TATTTCATGTACTTGAGGCAGT, the figure is 0.803.
Sequence TTGGTTGCGAGTGATCTTGCGC gave a sensor-assay potency score (higher = more potent) of -0.436.
In the case of TACTTGACCATATTGAGGGATT, the sensor-assay potency score (higher = more potent) was -1.22.
In turn, TACTTGAGGCAGTACTCGCAGA returned a sensor-assay potency score (higher = more potent) of -0.834.
On the same count and under the same terms, with TTTGCCATCAACTTCGTGCACG the figure was -0.42; with TACTTCTCTGAGTTCTTCTGTA, 0.544; with TTGCGGTAGATCTCTTTCCCGG, -0.991.
Take TTGATGGACAGTGTGCCCCGGA: the sensor-assay potency score (higher = more potent) is -0.00673.
In turn, TTGACTTGCTTGTGCTTGGGGG gave a sensor-assay potency score (higher = more potent) of 0.169.
As for TTTGAGGTGCTCCTCCACCAGC, the sensor-assay potency score (higher = more potent) is -1.45.
The same measure, in the same setting: as for TTGTCCACATACTTCACCTTGG, the figure is -0.263.

The target of another experiment is MYST4. The experiment is described as above. Particulars: shRNA.
With TTCAGTAACGACATCCTTGTTT, the sensor-assay potency score (higher = more potent) is -0.1.
In the case of TTATTTTCTGTATAGCTTCAAG, the sensor-assay potency score (higher = more potent) is -0.855.
TTTTCGATTGTACTTTTGCAGG yielded a sensor-assay potency score (higher = more potent) of -1.34.
Take TTGAGTCTCGGCACAATCCTGA: the sensor-assay potency score (higher = more potent) stood at 0.672.
TTTGAGAACTGAGCCATCCTGA: the sensor-assay potency score (higher = more potent) came out at 0.202.
Consider TTTGATGAGATCATCTTCTGGT, for which the sensor-assay potency score (higher = more potent) amounted to 1.05.
Still for that read-out and setting: as for TATACAATAACTGAAATGCTAA, the figure is -0.972; as for TTGGCTTTTAGCACCATCTGGA, 0.342; as for TATTTCAGTATCATCATCCTGA, 0.932.

The values above are taken from the OligoGym collection.
Note: reference of the scale not given here.
